B2AR arrestin: qHTS assay of beta-arrestin-biased ligands of beta2-adrenergic receptor; 0.02% of 330,000 active; Beta-2 adrenergic receptor (Homo sapiens), P07550; Potency, µM (series often up to 46.1 µM), without a hit: top-dose activation, most hits filed as activators; beta-arrestin recruitment to beta2AR, cell-based reporter;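 also: potency is read from the fitted curve at half-maximal effect; 0% = DMSO controls and full agonism = EC100 isoproterenol or metaproterenol; nearly all actives have a fitted effect of over 65% in size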
PTHR1 ag: qHTS for PTHR1 Agonists: Primary Screen; HEK293 GP2 PTHR1 cells, GloSensor cAMP luminescence, 1 h; Parathyroid hormone/parathyroid hormone-related peptide receptor (Homo sapiens), Q03431; 0.075% of 410,000 active; Potency, µM (series often up to 115 µM), without a hit: at the top dose activation, actives largely listed as activators; also: potency is read from the fitted curve at half-maximal effect; nearly all actives have a fitted effect of over 55% in size
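HEK-293-derived GP2 cells expressing PTHR1 and a GloSensor cAMP reporter, 3,000/well, plated overnight, given luciferin plus IBMX (each 0.5 mM as added) for 1 h at 37 °C, then compound for 1 h at 37 °C. Luminescence was read after 15 min at room temperature.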
RGS4 inh: Inhibitors of Regulator of G Protein Signaling (RGS) 4: qHTS. Regulator of G-protein signaling 4 (Homo sapiens), P49798. Transcreener GDP fluorescence polarization, RGS4-accelerated GTP hydrolysis. Potency, µM (doses to about 114 µM), without a hit: top-dose activity change, negative = inhibition, usual class: inhibitors. 0.039% of 390,000 active. AID 504845, 2011; also: potency is read from the fitted curve at half-maximal effect; % is scaled to controls: 0 for no effect and ±100 for the full control effect; nearly all actives have a fitted effect of over 75% in size
Target sequence (P49798 whole entry, looked up): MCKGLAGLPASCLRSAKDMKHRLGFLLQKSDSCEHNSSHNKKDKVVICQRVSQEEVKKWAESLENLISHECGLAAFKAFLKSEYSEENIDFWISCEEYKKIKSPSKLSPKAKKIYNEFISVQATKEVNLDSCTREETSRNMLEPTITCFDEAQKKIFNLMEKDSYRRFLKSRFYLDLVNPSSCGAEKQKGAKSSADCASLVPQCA
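MLSMR compounds (23 nl, pin-transferred) preincubated 10 min at room temperature with a 500nM (2x) first reagent, then RGS4 at 900nM (2x) plus Transcreener GDP mix added; fluorescence polarization (620/688 nm) read before and after 90 min at 30 °C.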
BRCA1 expr up: qHTS Assay to Identify Small Molecule Activators of BRCA1 Expression | MCF7-BRCA1-FFLuc reporter, luminescence, 48 h; response scale: scaled: vehicle 0%, 10 µM genistein 100% | Potency, µM (doses to about 46.1 µM), for the others: top-dose activation, hits mostly activators | 1.1% of 380,000 active; also: potency is read from the fitted curve at half-maximal effect; nearly all actives have a fitted effect of over 80% in size
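Luminescence from a BRCA1-driven firefly luciferase in MCF7 cells was read after 48 h compound exposure at 37 C. Data normalized against DMSO and a 10microM genistein activation control, then curve-fitted across the titration.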
DRD3 agonist: qHTS of D3 Dopamine Receptor Agonist: qHTS | D(3) dopamine receptor (Homo sapiens), P35462 | D3R DiscoveRx beta-arrestin cells, luminescence, 90 min | max activation, % | 0.58% of 410,000 active; in the data active = max activation above about 30%; also: 0% is about no effect
Target sequence (P35462 whole entry, looked up): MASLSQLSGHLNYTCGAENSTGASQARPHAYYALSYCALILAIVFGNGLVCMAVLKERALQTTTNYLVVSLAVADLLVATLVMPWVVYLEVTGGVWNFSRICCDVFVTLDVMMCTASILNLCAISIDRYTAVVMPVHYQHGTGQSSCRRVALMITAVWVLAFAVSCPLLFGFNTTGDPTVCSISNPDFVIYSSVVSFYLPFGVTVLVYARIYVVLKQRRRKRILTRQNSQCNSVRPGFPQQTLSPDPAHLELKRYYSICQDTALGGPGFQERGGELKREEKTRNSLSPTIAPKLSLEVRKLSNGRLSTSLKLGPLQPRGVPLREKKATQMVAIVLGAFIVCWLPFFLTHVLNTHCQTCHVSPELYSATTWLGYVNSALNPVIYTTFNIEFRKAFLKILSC
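Agonist mode: compounds and dopamine controls were applied to plated cells for 90 min at 37 degrees C after an overnight attachment at 1500 cells/well. Luminescent read-out followed 30 - 60 minutes at room temperature with DiscoveRx detection reagent.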
DRD3 antagonist: qHTS of D3 Dopamine Receptor Antagonist: qHTS; 2.5% of 360,000 active; max response, negative = inhibition, %; D3R cells, DiscoveRx beta-arrestin luminescence, antagonist mode; hits give low values; AID 652054, 2013; in the data active = max response below about -50%; also: % is scaled to controls: 0 for no effect and ±100 for the full control effect
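Cells expressing the human receptor were seeded at 1500 cells/well, incubated overnight at 37 degrees C in 5% CO2, then exposed to library compounds with dopamine controls for 90 minutes at 37 degrees C before luminescent detection.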
Active calls of the source: *; [ ] = another dose, or the depositor's remark. Most compounds without a hit are left out; they make up all but 3.7% or so of the library. Unless noted, calls follow the shape of the dose curve; as a rule, active = well fitted curve in the direction sought with a large enough effect; inconclusive = small, poorly fitted or top-dose-only effect, or another doubt; inactive = no such curve, though single readings can be large; an effect the other way counts as inactive or inconclusive.

How did COc1ccc(-c2nc3c4ccccc4n(CC(=O)Nc4ccc(C(C)C)cc4)c(=O)n3n2)cc1 do in these assays?
PTHR1 ag: -0.1%; RGS4 inh: 1.3%; DRD3 agonist: -4.5

What do the screens show for `O=C(/C=C/c1ccc(Br)cc1)NC(=S)NNC(=O)c1ccco1`?
B2AR arrestin: 0.2%; PTHR1 ag: -1.3%[57.5 µM]; RGS4 inh: -47.1%; BRCA1 expr up: 7.3%; DRD3 agonist: -9.8; DRD3 antagonist: -83.6*

Results for CCOC(=O)c1c(C)[nH]c(C)c1S(=O)(=O)N1CCCC(C(=O)Nc2ccc(OC)c(OC)c2)C1 (stereo not drawn) ?
PTHR1 ag: -1.9%; RGS4 inh: 30.0%; DRD3 agonist: -7.4

Results for O=[N+]([O-])c1ccc(O)c(/C=N/n2cnnc2)c1 ?
B2AR arrestin: 0.4%; PTHR1 ag: -9.5%; RGS4 inh: -13.4%; BRCA1 expr up: -9.6%; DRD3 agonist: -11.5; DRD3 antagonist: -83.0*

How did COc1ccccc1CNC(=O)C1CCC(CNS(=O)(=O)c2cccc3cccnc23)CC1 (stereo not drawn) do in these assays?
B2AR arrestin: 0.2%; PTHR1 ag: inactive; RGS4 inh: -12.6%; BRCA1 expr up: -6.6%; DRD3 agonist: 2.0; DRD3 antagonist: -4.0

What do the screens show for `COC(=O)c1cc(OC)c(OC)cc1NC(=O)c1c(-c2ccccc2Cl)noc1C`?
B2AR arrestin: 0.3%; PTHR1 ag: inactive; RGS4 inh: -0.3%; BRCA1 expr up: -72.5%; DRD3 agonist: 44.3*; DRD3 antagonist: 39.0

Results for O=[N+]([O-])c1ccccc1/C=C/CN1CCCCC1CO (stereo not drawn) ?
B2AR arrestin: -1.6%; PTHR1 ag: inactive; RGS4 inh: 15.9%; BRCA1 expr up: 13.1%; DRD3 agonist: -8.9; DRD3 antagonist: -2.9

What do the screens show for `Cn1cccc1C(=O)C(=O)Nc1ccc(Cl)cc1`?
B2AR arrestin: 0.1%; PTHR1 ag: -15.2%; RGS4 inh: -16.2%[11.4 µM]; BRCA1 expr up: 4.47µM*; DRD3 agonist: 0.4; DRD3 antagonist: 0.7

Results for COc1ccc(N(CC(C)C)S(=O)(=O)c2nnc(NC(=O)c3ccco3)s2)cc1 ?
B2AR arrestin: 0.1%; PTHR1 ag: -21.4%; RGS4 inh: -10.7%[56.9 µM]; BRCA1 expr up: 0.0%; DRD3 agonist: -15.7; DRD3 antagonist: -91.0*

What do the screens show for `Cn1c(C(=O)NCCN2CCN(Cc3ccccc3)CC2)cc2c(=O)n(C)c3ccccc3c21`?
B2AR arrestin: 0.0%; PTHR1 ag: -16.4%; RGS4 inh: 17.7%; BRCA1 expr up: -4.3%; DRD3 agonist: -13.6; DRD3 antagonist: -93.1*

How did Cc1cccc(N(C)S(=O)(=O)c2c(C(=O)N3CCCCCC3)c(C)n(C)c2C)c1 do in these assays?
PTHR1 ag: inactive; RGS4 inh: 0.6%; DRD3 agonist: 4.3

Results for Cc1occc1C(=O)N/N=C/C=C\c1ccccc1[N+](=O)[O-] ?
B2AR arrestin: -0.2%; PTHR1 ag: -13.6%; RGS4 inh: -35.3%; BRCA1 expr up: inconclusive; DRD3 agonist: -7.2; DRD3 antagonist: -22.3

Results for COc1ccc(C(=O)NNC(=O)CSc2nnc(COc3ccccc3)n2C)cc1 ?
B2AR arrestin: 0.1%; PTHR1 ag: inactive; RGS4 inh: 28.7%; BRCA1 expr up: -1.8%; DRD3 agonist: 2.4; DRD3 antagonist: 2.7

What do the screens show for `C/C(=C\c1ccccc1)CN1CCC(C(=O)N2CCC(C)CC2)CC1`?
B2AR arrestin: -0.4%; PTHR1 ag: -4.3%[57.5 µM]; RGS4 inh: 1.2%[11.4 µM]; BRCA1 expr up: -4.6%; DRD3 agonist: -11.2; DRD3 antagonist: -26.5

Results for COc1ccc(C(=O)NCCn2ccc3ccccc32)c(OC)c1 ?
B2AR arrestin: -1.3%; PTHR1 ag: -8.3%[57.5 µM]; RGS4 inh: -16.9%; BRCA1 expr up: 7.94µM*; DRD3 agonist: 0.5; DRD3 antagonist: 9.6

Results for Cc1ccsc1C(=O)N/N=C/C=C/c1ccccc1[N+](=O)[O-] ?
B2AR arrestin: 0.3%; PTHR1 ag: -36.3%[57.5 µM]; RGS4 inh: -30.9%; BRCA1 expr up: 55.6%; DRD3 agonist: -6.4; DRD3 antagonist: -84.6*

How did CCN(CC)C(=O)[C@H]1C[C@H](CC(=O)NCCC2=CCCCC2)C(=O)N2CCc3c([nH]c4cc(CCC(=O)N(C)C)ccc34)[C@]12C do in these assays?
B2AR arrestin: -0.6%; PTHR1 ag: inactive; RGS4 inh: 21.8%; BRCA1 expr up: -22.7%; DRD3 agonist: 9.2; DRD3 antagonist: 20.3

How did Cc1ccc(C(=O)NNc2cc(N3CCCC3)nc(N3CCCC3)n2)cc1 do in these assays?
B2AR arrestin: 0.4%; PTHR1 ag: inactive; RGS4 inh: -30.3%; BRCA1 expr up: -35.1%; DRD3 agonist: -9.2; DRD3 antagonist: -52.3*

How did CC(C)Oc1ccc(CNC(=O)CCCN2C(=O)c3cccnc3Oc3ccc(Cl)cc32)cc1 do in these assays?
PTHR1 ag: -8.2%; RGS4 inh: -4.0%; DRD3 agonist: 6.2

Results for O=C(c1ccc(F)cc1)C1CCN(Cc2ccccc2F)CC1 ?
PTHR1 ag: inactive; BRCA1 expr up: 6.9%; DRD3 agonist: -5.1; DRD3 antagonist: -112.2*

What do the screens show for `N#Cc1c(NC(=O)/C=C/c2ccco2)sc2c1CCCC2`?
B2AR arrestin: -0.1%; PTHR1 ag: inactive; RGS4 inh: inconclusive; BRCA1 expr up: -32.1%; DRD3 agonist: -7.1; DRD3 antagonist: -59.6*

What do the screens show for `CN(CC(=O)Nc1ccc(Cl)cc1)CC(=O)N1CCc2ccccc21`?
PTHR1 ag: -5.7%; BRCA1 expr up: -2.1%; DRD3 agonist: -3.5; DRD3 antagonist: -11.3

What do the screens show for `CC1CC2=C(C(=O)O1)C(c1ccc(Cl)cc1)Nc1ccccc1N2` (stereo not drawn)?
B2AR arrestin: 0.4%; PTHR1 ag: inactive; RGS4 inh: -4.0%; BRCA1 expr up: -12.6%; DRD3 agonist: -4.5; DRD3 antagonist: -52.1*

What do the screens show for `S=c1nn[nH]c2ccccc12`?
PTHR1 ag: -19.6%; RGS4 inh: -21.7%; BRCA1 expr up: -23.7%; DRD3 agonist: 85.3*; DRD3 antagonist: -19.9

How did Cc1noc(C)c1C(=O)Nc1cc(S(=O)(=O)N2CCCCC2)ccc1N(C)C do in these assays?
B2AR arrestin: -0.2%; PTHR1 ag: inactive; RGS4 inh: -33.9%; BRCA1 expr up: 5.1%; DRD3 agonist: 2.5; DRD3 antagonist: 5.5

What do the screens show for `CC/C=C\C/C=C\C/C=C\C/C=C\C/C=C\CCCCCC(=O)O`?
RGS4 inh: 21.2µM*
